From PubChem BioAssay (EPA / NIEHS)
Values joined by “and” are separate entries in the source; they are usually repeats but may differ in a detail not shown here. Equal values may be shown once. Some compounds were tested as several samples or in several runs, with calls that do not always agree. Active and inactive are the calls of the source. Rule for the calls: active = hit-call score of the fitted dose curve at least 0.9, where 1 is the maximum; inactive = score below 0.9.

Columns and labels:
[1] = read-out: Thrombomodulin, THBD (gene 7056); experiment: BSK_CASM3C_Thrombomodulin: BioMAP Diversity Plus: CASM3C Assay for Thrombomodulin Biomarker Activity (AID 2283051); settings: primary human coronary artery smooth muscle cells; actives raise or lower the signal;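 note: thrombomodulin protein level measured by ELISA 24 h after dosing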
[2] = read-out: Tissue Factor, F3 (gene 2152); experiment: BSK_CASM3C_TissueFactor: BioMAP Diversity Plus: CASM3C Assay for Tissue Factor Biomarker Activity (AID 2283052); settings: primary human coronary artery smooth muscle cells; actives raise or lower the signal;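 note: cell surface tissue factor protein level read by ELISA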
[3] = read-out: Urokinase-type plasminogen activator receptor (uPAR), PLAUR (gene 5329); experiment: BSK_CASM3C_uPAR: BioMAP Diversity Plus: CASM3C Assay for Urokinase-type plasminogen activator receptor (uPAR) Biomarker Activity (AID 2283054); settings: primary human coronary artery smooth muscle cells; actives raise or lower the signal;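 note: cell-surface uPAR protein level quantified by ELISA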
[4] = read-out: Vascular cell adhesion molecule 1 (VCAM1), VCAM1 (gene 7412); experiment: BSK_CASM3C_VCAM1: BioMAP Diversity Plus: CASM3C Assay for Vascular cell adhesion molecule 1 (VCAM1) Biomarker Activity (AID 2283055); settings: primary human coronary artery smooth muscle cells; actives raise or lower the signal;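 note: VCAM-1 protein level quantified by ELISA on the cells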
[5] = read-out: Collagen III, COL3A1 (gene 1281); experiment: BSK_hDFCGF_CollagenIII: BioMAP Diversity Plus: hDFCGF Assay for Collagen III Biomarker Activity (AID 2283056); settings: primary human foreskin fibroblasts; actives raise or lower the signal
Method in brief: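 Response relative to DMSO, fitted in both directions, reflects ELISA-measured collagen III in human primary skin fibroblasts 24 h after compound addition.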

[6] = read-out: Epidermal growth factor receptor (EGFR), EGFR (gene 1956); experiment: BSK_hDFCGF_EGFR: BioMAP Diversity Plus: hDFCGF Assay for Epidermal growth factor receptor (EGFR) Biomarker Activity (AID 2283057); settings: primary human foreskin fibroblasts; actives raise or lower the signal
Method in brief: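 Dosing human primary skin fibroblasts, then measuring surface EGFR by ELISA at 24 h, gives the endpoint; gains and losses relative to DMSO were fitted in both directions.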

[7] = BSK_hDFCGF_Proliferation: Cell Proliferation Assessment in the BioMAP Diversity Plus: hDFCGF Assay (AID 2283059); settings: primary human foreskin fibroblasts;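 note: curves fitted for both rise and fall of signal versus DMSO baseline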
Method in brief: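 Primary human foreskin fibroblasts, sub-confluent; […]; 10% TCA fix, 0.1% SRB stain, A560 total protein. Gain/loss fitted bidirectionally vs DMSO control.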

[8] = read-out: Macrophage colony-stimulating factor (MCSF), CSF1 (gene 1435); experiment: BSK_hDFCGF_MCSF: BioMAP Diversity Plus: hDFCGF Assay for Macrophage colony-stimulating factor (MCSF) Biomarker Activity (AID 2283060); settings: primary human foreskin fibroblasts; actives raise or lower the signal
Method in brief: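 fibroblasts (human foreskin, primary), 24 h post-dose; M-CSF by ELISA; bidirectional fit, DMSO = baseline.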

[9] = BSK_hDFCGF_SRB: Viability Assessment in the BioMAP Diversity Plus: hDFCGF Assay (AID 2283061); settings: primary human foreskin fibroblasts;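 note: cells exposed to compound for 24 h before the read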
Method in brief: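 SRB-based viability read on primary human skin fibroblasts at 24 h: TCA fixation, 0.1% dye, 560 nm. Gain or loss of signal is fitted against the DMSO negative control.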

[10] = read-out: TIMP metallopeptidase inhibitor 1 (TIMP1), TIMP1 (gene 7076); experiment: BSK_hDFCGF_TIMP1: BioMAP Diversity Plus: hDFCGF Assay for TIMP metallopeptidase inhibitor 1 (TIMP1) Biomarker Activity (AID 2283062); settings: primary human foreskin fibroblasts; actives raise or lower the signal
Method in brief: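 Bidirectional curve fitting against DMSO baseline yielded this endpoint, based on ELISA detection of TIMP-1 in primary human foreskin fibroblasts exposed to compound for 24 h.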

[11] = read-out: Monokine induced gamma interferon (MIG), CXCL9 (gene 4283); experiment: BSK_hDFCGF_MIG: BioMAP Diversity Plus: hDFCGF Assay for Monokine induced gamma interferon (MIG) Biomarker Activity (AID 2283063); settings: primary human foreskin fibroblasts; actives raise or lower the signal
Method in brief: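 Endpoint derived by bidirectional fitting relative to DMSO; MIG quantified via ELISA in primary human foreskin fibroblasts harvested 24 h after dosing.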

[12] = read-out: Matrix Metallopeptidase 1 (MMP1), MMP1 (gene 4312); experiment: BSK_hDFCGF_MMP1: BioMAP Diversity Plus: hDFCGF Assay for Matrix Metallopeptidase 1 (MMP1) Biomarker Activity (AID 2283064); settings: primary human foreskin fibroblasts; actives raise or lower the signal
Method in brief: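 ELISA read-out of MMP1 from human foreskin fibroblasts (primary skin cells), 24 h post-dose. Gain or loss of signal was fitted bidirectionally versus DMSO negative control; cytotoxicity was checked by SRB in parallel cultures.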

[13] = read-out: Vascular cell adhesion molecule 1 (VCAM1), VCAM1 (gene 7412); experiment: BSK_hDFCGF_VCAM1: BioMAP Diversity Plus: hDFCGF Assay for Vascular cell adhesion molecule 1 (VCAM1) Biomarker Activity (AID 2283065); settings: primary human foreskin fibroblasts; actives raise or lower the signal;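 for AC50: VCAM-1 protein level quantified by ELISA after 24 h chemical exposure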
Method in brief: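 Measured after 24 h chemical treatment of primary human skin fibroblasts, VCAM-1 was detected by ELISA and concentration-response analysed in both directions versus DMSO vehicle.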

[14] = read-out: Plasminogen activator inhibitor-1 (PAI1), SERPINE1 (gene 5054); experiment: BSK_hDFCGF_PAI1: BioMAP Diversity Plus: hDFCGF Assay for Plasminogen activator inhibitor-1 (PAI1) Biomarker Activity (AID 2283066); settings: primary human foreskin fibroblasts; actives raise or lower the signal
Method in brief: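 Fibroblasts from human foreskin were treated with test chemical. After 24 h, PAI-1 was measured by ELISA. Activity was fitted in both directions relative to DMSO.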

[15] = read-out: Intercellular Adhesion Molecule 1 (ICAM1), ICAM1 (gene 3383); experiment: BSK_KF3CT_ICAM1: BioMAP Diversity Plus: KF3CT Assay for Intercellular Adhesion Molecule 1 (ICAM1) Biomarker Activity (AID 2283067); settings: primary human keratinocytes with fibroblasts; actives raise or lower the signal
Method in brief: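 Bidirectional curve fitting against a DMSO baseline was applied to ICAM-1 ELISA signal from primary human skin co-cultures harvested 24 h after treatment, with SRB staining of parallel wells for overt cytotoxicity.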

[16] = read-out: Interferon-gamma inducible Protein 10 (IP10), CXCL10 (gene 3627); experiment: BSK_KF3CT_IP10: BioMAP Diversity Plus: KF3CT Assay for Interferon-gamma inducible Protein 10 (IP10) Biomarker Activity (AID 2283068); settings: primary human keratinocytes with fibroblasts; actives raise or lower the signal
Method in brief: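 In a primary skin co-culture of keratinocytes and fibroblasts, IP-10 is quantified by ELISA at 24 h after dosing. SRB staining of parallel wells monitors overt toxicity. Curves are fitted both directions against DMSO.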

[17] = BSK_KF3CT_SRB: Viability Assessment in the BioMAP Diversity Plus: KF3CT Assay (AID 2283069); settings: primary human keratinocytes with fibroblasts;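 note: total protein by sulforhodamine B staining as a cytotoxicity measure; fitted for both signal gain and loss against DMSO baseline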
Method in brief: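 SRB read-out at 560 nm (0.1% stain, TCA-fixed cells) gauges overt cytotoxicity in a human skin keratinocyte–fibroblast co-culture 24 h post-dosing. Signal change was fitted bidirectionally relative to DMSO control.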

[18] = read-out: Interleukin-1 alpha (IL1a), IL1A (gene 3552); experiment: BSK_KF3CT_IL1a: BioMAP Diversity Plus: KF3CT Assay for Interleukin-1 alpha (IL1a) Biomarker Activity (AID 2283070); settings: primary human keratinocytes with fibroblasts; actives raise or lower the signal
Method in brief: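 Primary skin co-culture (keratinocytes, foreskin fibroblasts), 24 h exposure; ELISA for IL-1a; bidirectional curve fit vs DMSO.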

[19] = read-out: Interferon-gamma inducible Protein 10 (IP10), CXCL10 (gene 3627); experiment: BSK_hDFCGF_IP10: BioMAP Diversity Plus: hDFCGF Assay for Interferon-gamma inducible Protein 10 (IP10) Biomarker Activity (AID 2283053); settings: primary human foreskin fibroblasts; actives raise or lower the signal
Method in brief: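 Cells: human dermal foreskin fibroblasts. Exposure: 24 h post-dosing. Detection: IP-10 ELISA, with values expressed against DMSO controls and fitted in both directions.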

[20] = read-out: Interleukin-8 (IL8), CXCL8 (gene 3576); experiment: BSK_hDFCGF_IL8: BioMAP Diversity Plus: hDFCGF Assay for Interleukin-8 (IL8) Biomarker Activity (AID 2283058); settings: primary human foreskin fibroblasts; actives raise or lower the signal
Method in brief: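 Fibroblast monolayers (human foreskin, hDFCGF) received test chemical for 24 h before ELISA detection of IL-8; either increases or decreases relative to DMSO count as activity.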

Measured: AC50

C[Si](Cl)(Cl)CCC(F)(F)C(F)(F)C(F)(F)C(F)(F)C(F)(F)C(F)(F)F
inactive: [1] | [2] | [3] | [4] | [5] | [6] | [8] | [9] | [10] | [12] | [14] | [15] | [16] | [17] | [18]
active: [5] 332 nM | [7] 115 nM and 2.85 µM | [8] 605 nM | [10] 739 nM | [11] 1.26 µM and 1.52 µM | [12] 1.18 µM | [13] 1.4 µM and 876 nM

CCN=C1C=CC(=C(c2ccc(N(CC)CC)cc2)c2ccc(N(CC)CC)cc2)c2ccccc21
inactive: [6] | [9] | [17]
active: [1] 1.03 µM and 1.42 µM | [2] 149 nM and 1.21 µM | [19] 1.52 µM and 1.32 µM | [3] 3.87 µM and 3.2 µM | [4] 5.39 µM and 2.81 µM | [5] 1.15 µM and 1.3 µM | [7] 180 nM and 151 nM | [8] 1.37 µM and 1.28 µM | [9] 0.331 µM | [10] 1.42 µM and 1.3 µM | [11] 1.73 µM and 1.47 µM | [12] 1.29 µM and 1.26 µM | [13] 1.42 µM and 854 nM | [14] 1.31 µM and 1.23 µM | [15] 3.19 µM and 3.16 µM | [16] 2.87 µM and 2.44 µM | [18] 2.69 µM and 2.13 µM

O=C(F)C1(F)C(F)(F)C(F)(F)C(F)(F)C(F)(F)C1(F)F
not listed: [5] | [20]
inactive: all other assays above

Cc1cc(O)c(C(C)(C)C)cc1C(C)(C)C
active: [1] 12 µM | [2] 3.61 µM | [19] 6.51 µM | [3] 8.38 µM | [4] 4.81 µM | [5] 1920 nM | [7] 1.78 µM | [8] 5420 nM | [9] 5.28 µM | [10] 4030 nM | [11] 9.12 µM | [12] 6.54 µM | [13] 5.41 µM | [14] 4.51 µM | [15] 2.89 µM | [16] 3.63 µM | [17] 2.33 µM | [18] 4.04 µM
inactive: [6] | [20]

CC(C)(C)c1cc(CCC(=O)NCCCCCCNC(=O)CCc2cc(C(C)(C)C)c(O)c(C(C)(C)C)c2)cc(C(C)(C)C)c1O
not listed: [5] | [20]
inactive: all other assays above
